Assay [1] is described as follows: NCI Yeast Anticancer Drug Screen. Data for the rad50 strain (AID 155).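 Also: 0% = growth of vehicle-only cultures of the same strain.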 Conditions: S. cerevisiae rad50 strain growth inhibition; at 50.0 µM; active compounds read high. Summed up: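 DNA repair mutant yeast, compound exposure, growth read-out; inhibition is taken relative to vehicle.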
The nature of assay [2]: NCI Yeast Anticancer Drug Screen. Data for the mec2-1 strain (AID 157). Particulars: S. cerevisiae mec2-1 strain, at 50.0 µM, active compounds read high. A digest of the protocol:
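Strain: mec2-1 (DNA repair/cell cycle alteration). Compound exposure, then growth measured; inhibition expressed relative to vehicle.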

Assay [3] is described as follows: NCI Yeast Anticancer Drug Screen. Data for the sgs1 mgt1 strain (AID 161).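 Also: 0% = growth of cultures given vehicle only.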 Particulars: S. cerevisiae sgs1 mgt1 strain, at 50.0 µM, active compounds read high. Summed up:
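Genetically altered yeast, compound exposure, growth inhibition relative to vehicle.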

A short description of assay [4]: NCI Yeast Anticancer Drug Screen. Data for the cln2 rad14 strain (AID 165).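 Also: 0% = growth equal to vehicle treated cultures.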 Conditions: S. cerevisiae cln2 rad14 strain, at 50.0 µM, active compounds read high. Summed up:
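Compounds are applied to the cln2 rad14 yeast strain, and growth is then compared with that of vehicle-treated cultures to give inhibition.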

Assay [5] is described as follows: NCI Yeast Anticancer Drug Screen. Data for the bub3 strain (AID 167). Conditions: S. cerevisiae bub3 mutant strain, at 50.0 µM, active compounds read high. Summed up:
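In this screen, a yeast mutant lacking normal mitotic checkpoint function is challenged with compound. Relative growth versus vehicle gives the inhibition value.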

Assay [6] can be described thus: NCI Yeast Anticancer Drug Screen. Data for the mlh1 rad18 strain (AID 175). Particulars: S. cerevisiae mlh1 rad18 strain growth inhibition; at 50.0 µM; active compounds read high. Summed up: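 Read-out is yeast growth inhibition, calculated against vehicle-only controls. The compound was applied to a strain engineered with DNA damage repair alterations.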

About 79,000 compounds went through this panel and 15% of them were active in at least one assay; those are over-represented in the sample as a whole. Unmarked numbers belong to inactive results. Active and inactive are the calls of the source. Rule as the data show it: active = growth inhibition above about 70%; inactive = the rest.

For `O=C1CSC(c2ccco2)N1CCN1C(=O)CSC1c1ccco1` (stereo not given), the growth inhibition in assay [1] is -19%; in assay [2], -5%; in assay [3] it was -12.7%; in assay [4], -39.4%; in assay [5], -8.6%; in assay [6], -15.7%.

Consider `Cc1ccc(S(=O)(=O)OCC2COC(C(C)C)OC2)cc1` (stereo not given), for which the growth inhibition is 5.45% in assay [1]; -2.95% in assay [2]; 9.3% in assay [3]; 2.15% in assay [4]; 48% in assay [5]; -1.25% in assay [6].

Regarding `N.N.N.N.N.O=C([O-])c1nn[n-]n1.[Cl-].[Co+3]`, the growth inhibition is -0.8% in assay [1]; -1.1% in assay [2]; 7.15% in assay [3]; 23.4% in assay [4]; 3.75% in assay [5]; -7.5% in assay [6].

Take `O=C(COc1ccc(Cl)cc1)Nc1ccc(I)cc1`: the growth inhibition in assay [1] was 0.05%; in assay [2] it was -4.85%; in assay [3] it was 0.6%; in assay [4], -5.15%; in assay [5], -1.45%; in assay [6] it was 6.45%.

`N#CCCN(CCC#N)c1nc(-c2ccccc2)nc(N(CCC#N)CCC#N)n1`: the growth inhibition was -1.95% in assay [1]; -16.6% in assay [2]; -1.75% in assay [3]; 0.9% in assay [4]; 2.75% in assay [5]; 15.1% in assay [6].

With `CN1[C@@H]2C[C@@H](OC(=O)[C@H](CO)c3ccccc3)C[C@H]1[C@@H]1O[C@@H]12`, the growth inhibition in assay [1] was -1.3%; in assay [2], 2.4%; in assay [3] it was -33.7%; in assay [4] it was -20.4%; in assay [5] it was -10.3%; in assay [6] it was 5.6%.

`COc1cc(C=C(c2ccc(N(C)C)cc2)c2ccc(N(C)C)cc2)c2ccccc2c1OC`: the growth inhibition in assay [1] was 22.9%; in assay [2], 14.5%; in assay [3], 3.15%; in assay [4] it was 27.3%; in assay [5] it was -12.8%; in assay [6], -42.5%.

With `Nc1cc(S(=O)(=O)O)cc2cccc(S(=O)(=O)O)c12`, the growth inhibition in assay [1] is 7%; in assay [2], -7.7%; in assay [3], 0.35%; in assay [4], -20.6%; in assay [5] it was 25.2%; in assay [6], 30.8%.

In the case of `Cc1ccc(S(=O)(=O)N(CCO)CCCO)cc1`, the growth inhibition is -16.7% in assay [1]; -43.3% in assay [2]; -9.95% in assay [3]; 5.1% in assay [4]; -35.3% in assay [5]; 1.7% in assay [6].

On to `O=C(Nc1ccc(F)cc1)C(=O)C(C(=O)c1ccccc1F)C1OC(=O)c2ccccc21` (stereo not given), for which the growth inhibition is 2.8% in assay [1]; -0.05% in assay [2]; -10.6% in assay [3]; 1.55% in assay [4]; -0.35% in assay [5]; 2.25% in assay [6].

As for `C=CCOC(C)n1c(C)cc(=O)n(C(C)OCC=C)c1=O` (stereo not given), the growth inhibition was -56.6% in assay [1]; -26.8% in assay [2]; -46.6% in assay [3]; -38.5% in assay [4]; -44.9% in assay [5]; -29.8% in assay [6].

In the case of `C[S+]1Cc2nc3ccccc3n2C1c1c(F)cccc1F` (stereo not given), the growth inhibition is 4.65% in assay [1]; -19.2% in assay [2]; -1.75% in assay [3]; 12.8% in assay [4]; -14.7% in assay [5]; 2.35% in assay [6].

As to `COC(=O)C1OC(O[C@H]2CC[C@]3(C)[C@H]4CC=C5[C@@H]6CC(C)(C)CC[C@]6(C(=O)OC6OCC(O)C(O)C6OC6OC(C)C(OC7OCC(OC8OCC(O)C(O)C8O)C(O)C7O)C(O)C6O)[C@H](O)C[C@@]5(C)[C@]4(C)CC[C@H]3C2(C)C)C(O)C(O)C1O` (stereo not given in full), the growth inhibition is 26.3% in assay [1]; 17% in assay [2]; 10.3% in assay [3]; 11.9% in assay [4]; 42.6% in assay [5]; 32.2% in assay [6].

On to `OC1OC2COC(c3ccccc3)OC2C(O)C1O` (stereo not given), for which the growth inhibition in assay [1] was 4%; in assay [2] it was -14.5%; in assay [3], 8.15%; in assay [4] it was -3.35%; in assay [5], -3.3%; in assay [6], -20.9%.

Turning to `COc1ccc(C(O)CC(O)(C(F)(F)F)C(F)(F)F)cc1` (stereo not given), the growth inhibition in assay [1] is 52.7%; in assay [2], 27.6%; in assay [3], 35.3%; in assay [4], 20.3%; in assay [5], 46%; in assay [6], 80.8% (active).

Take `CCOC(=O)/C(C#N)=C/Nc1[nH]c(=O)c(C#N)c(-c2ccc(Cl)cc2)c1SC`: the growth inhibition in assay [1] was 10.9%; in assay [2], 5.8%; in assay [3] it was -9.35%; in assay [4], -9.2%; in assay [5] it was 2.1%; in assay [6], 16.8%.

Consider `N#CC1NCNC1N` (stereo not given), for which the growth inhibition in assay [1] is 0.2%; in assay [2], 0.65%; in assay [3] it was -6.6%; in assay [4], 1.15%; in assay [5] it was -1.25%; in assay [6], -16.8%.

For `Cc1cc(=O)[nH]c2ccc(Cc3ccc(Cl)cc3)cc12`, the growth inhibition in assay [1] was 12.8%; in assay [2], 1.75%; in assay [3], 4.9%; in assay [4], 7.6%; in assay [5] it was 3.1%; in assay [6] it was 1.65%.

For `COc1ccc2c(c1)CCCN1CCc3cc(OC)c(OC)cc3C21` (stereo not given), the growth inhibition in assay [1] is 21.1%; in assay [2], 60.8%; in assay [3] it was -21.3%; in assay [4] it was -8.85%; in assay [5], 4.5%; in assay [6] it was -17.7%.

Consider `C=CCC(CC=C)(C(=O)Nc1ccc2nc(C)cc(N)c2c1)C(=O)Nc1ccc2nc(C)cc(N)c2c1`, for which the growth inhibition in assay [1] was 2.05%; in assay [2] it was 24.7%; in assay [3], 22.1%; in assay [4], 20.1%; in assay [5], 12.4%; in assay [6], -10.1%.

Values taken from PubChem BioAssay (NCI).
